Our source for the sensor-assay potency score (higher = more potent) values is the OligoGym collection.
Further: reference of the scale not given here.

The target of one experiment is WFIKKN1. Nature of the experiment: pooled miR-30 sensor sort-seq; sequence = guide strand. The conditions noted are these: shRNA.
Turning to TGATGCAGCACTTCTCAGCAGC, the sensor-assay potency score (higher = more potent) was -0.485.

In turn, TCGTAGGTCTCAAAGCCGCGGG showed a sensor-assay potency score (higher = more potent) of -1.25.

The sequence TCGCTGGTGACTCTGCTTCTCC showed a sensor-assay potency score (higher = more potent) of -1.48.

TTGACGCGCTTCTCGCTGGCGG gave a sensor-assay potency score (higher = more potent) of -0.83.

For TCATCCTTGAGCACGTCCTCGA, the sensor-assay potency score (higher = more potent) was -0.412.

As to TCTCTCGCTGGTGACTCTGCTT, the sensor-assay potency score (higher = more potent) is -0.761.

AAGAACTTGAGGCCCATCTTGT returned a sensor-assay potency score (higher = more potent) of -0.385.

In a further experiment the target is WIZ. The description is as above. The conditions noted are these: shRNA.
TTGACAAGTGATGTCTGGGGGG showed a sensor-assay potency score (higher = more potent) of -0.32.

For the sequence TTCTGCTGTAGGTCATTGGTGT, the sensor-assay potency score (higher = more potent) was -0.0622.

TTCTCGAAGAACTCGCCGCAGA returned a sensor-assay potency score (higher = more potent) of -0.9.

Turning to TTTGGAGAAGTTCATCTCCAGG, the sensor-assay potency score (higher = more potent) was -1.49.

For TTCTTCTTGAGGATCTCTCGCA, the sensor-assay potency score (higher = more potent) is -0.31.

AATTCCACCTCACAGAACCTGC yielded a sensor-assay potency score (higher = more potent) of -1.06.

TTTGTTGATGTTCTGCCGCTGG yielded a sensor-assay potency score (higher = more potent) of -0.379.

TTGAGGATCTCTCGCAGTGTGT gave a sensor-assay potency score (higher = more potent) of -1.29.

TTGGCCTTGACCTCTGCTGGGA had a sensor-assay potency score (higher = more potent) of -0.479.

The sequence TTCAAATTTGTTGATGTTCTGC registered a sensor-assay potency score (higher = more potent) of 0.0401.

TATTTGTTCAGGCTTCAGCTTC came in with a sensor-assay potency score (higher = more potent) of -1.07.

Turning to TCTTCTTGAGGATCTCTCGCAG, the sensor-assay potency score (higher = more potent) was -0.0721.

In the next experiment the target is WNK4. Described as above. The conditions noted are these: shRNA.
TTTTCTGTAGTGTCTGTAGTGT registered a sensor-assay potency score (higher = more potent) of 0.147.

As to TTGAGGTATCGGCCATCGGGGG, the sensor-assay potency score (higher = more potent) was -1.54.

As to TACTTTTCCTCGTACATCTCGG, the sensor-assay potency score (higher = more potent) is -0.00694.

On to TTTCCTCGTACATCTCGGGGGC, for which the sensor-assay potency score (higher = more potent) was -0.103.

Sequence TCAAACTTGAGGTATCGGCCAT showed a sensor-assay potency score (higher = more potent) of -0.186.

TTGTTGATCAGAAAGCATCAGA displayed a sensor-assay potency score (higher = more potent) of -0.592.

The sequence ATTGTCGCACTTGAGATCCCGG yielded a sensor-assay potency score (higher = more potent) of -0.626.

Turning to TTCTGTAGTGTCTGTAGTGTTT, the sensor-assay potency score (higher = more potent) was -0.833.

Turning to TAGTTCATCCACACTGGGCTGG, the sensor-assay potency score (higher = more potent) was -0.183.

In turn, TACACCGTCTTGAAGGAGCCAC returned a sensor-assay potency score (higher = more potent) of -0.497.

Sequence TTTTCCTCGTACATCTCGGGGG came in with a sensor-assay potency score (higher = more potent) of 0.127.

On to TTTCTGTAGTGTCTGTAGTGTT, for which the sensor-assay potency score (higher = more potent) is -0.643.

The target in a further experiment is WNT16. The description is as above. The settings on record: shRNA.
TTATCTTCTACACAGTAGTTGG: the sensor-assay potency score (higher = more potent) is -1.09.

TTCTTTGTCACTAAACATCTGT yielded a sensor-assay potency score (higher = more potent) of -0.0723.

TAACTTTTCAACATCTTCTATC showed a sensor-assay potency score (higher = more potent) of -0.48.

Sequence TCTACTGACATCAACTTGGCGA showed a sensor-assay potency score (higher = more potent) of -0.481.

On to TTTACATTAAAATACATCCTTA, for which the sensor-assay potency score (higher = more potent) was -0.353.

Sequence TTAACTTTTCAACATCTTCTAT returned a sensor-assay potency score (higher = more potent) of -0.546.

As for TAAAATATAATAAATATCCAGG, the sensor-assay potency score (higher = more potent) was -0.303.

For TAACAGTTGAAACTGATCTGTG, the sensor-assay potency score (higher = more potent) turned out to be 0.0469.

Turning to TTTCTTATCTTCTACACAGTAG, the sensor-assay potency score (higher = more potent) was -0.455.
